Laboratory results taken from ChEMBL document CHEMBL4513139, “CO-ADD screening of University of Strathclyde (UK) compounds”.
Among all 21,000 compounds or so, fewer than 10 showed an effect of 50% or more. These entries were drawn from the full list. Entries with a potency or affinity are not part of this list.

test system: Acinetobacter baumannii; conditions: Concentration 32 ug.mL-1; ASSAY_TEST Inhibition of Bacterial Growth; detection method Absorption (OD600); MEDIA CAMHB; plate type 384well; NBS; CORNING #3640; time 18 hr

SMILES	Inhibition
Cn1cc(NC(=O)c2cc(NC(=O)c3ccc(/C=C/c4cccc(F)c4)cc3)cn2C)cc1C(=O)NCCN1CCOCC1.O=C(O)C(F)(F)F	5.74%
